Assay outcomes from PubChem BioAssay.
In the library only some 5.7% were active in any assay of this set; here they are far more common.
Giardia kill = Small Molecules that selectively kill Giardia lamblia: qHTS; Giardia lamblia trophozoite viability; 340,000 compounds, 0.15% hits; activity change, % at 7.66 µM, hits read low; in the data active = activity change below about -80%; inconclusive = between about -30% and that limit;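 also: parasites exposed to compound for two days anaerobically before the ATP read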
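Luminescence from cellular ATP indicates surviving trophozoites (100 cells/well) following 48 hrs anaerobic compound treatment at 37 deg C; signal develops 15-30 min at room temperature.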
KB-3-1 tox = qHTS assay for MDR1-selective chemotherapeutics: Primary screen using the parental adenocarcinoma cell KB-3-1; Potency, µM (titrated, usually from 46.1 µM), actives largely listed as cytotoxic; 400,000 compounds, 1.4% hits; KB-3-1 viability, CellTiter-Glo ATP luminescence, 72 h; also: potency is read from the fitted curve at half-maximal effect; nearly all actives have a fitted effect of over 60% in size
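Parental KB-3-1 viability, qHTS format: 72 h compound exposure, 37 °C; CellTiter-Glo; media-only wells and DMSO plates as controls; concentration-effect fits on corrected data.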
Nrf2 inh = Nrf2 qHTS screen for inhibitors | A549 ARE-Fluc reporter, luciferase luminescence, 18-24 h | Potency, µM (highest dose often 46 µM), for the others: at the highest dose activity change, negative = inhibition, most hits filed as inhibitors | 360,000 compounds, 2.1% hits | AID 504444, 2011; also: potency is read from the fitted curve at half-maximal effect; nearly all actives have a fitted effect of over 60% in size
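Nrf2 activity is the BugLite luminescence, read 15 min after reagent at room temperature, following CellTiter-Fluor cytotoxicity readout (30 min, 37C). Compound titrations were applied for 18-24 h to 5000 A549 ARE_Fluc cells/well in 5% FBS OPTI-MEM.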
PI4K2A inh = qHTS for small molecular inhibitors of PI4K2A | Phosphatidylinositol 4-kinase type 2-alpha (Homo sapiens), Q9BTU6 | purified PI4K2A, ADP-Glo luminescence, 1 h; hits give low values | activity change, negative = inhibition, % at 76.9 µM | 420,000 compounds, 0.13% hits; in the data active = activity change below about -50%; inconclusive = mostly about -30% to -49%;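 also: -100% = wells without enzyme as full effect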
Target sequence (Q9BTU6 whole entry, looked up): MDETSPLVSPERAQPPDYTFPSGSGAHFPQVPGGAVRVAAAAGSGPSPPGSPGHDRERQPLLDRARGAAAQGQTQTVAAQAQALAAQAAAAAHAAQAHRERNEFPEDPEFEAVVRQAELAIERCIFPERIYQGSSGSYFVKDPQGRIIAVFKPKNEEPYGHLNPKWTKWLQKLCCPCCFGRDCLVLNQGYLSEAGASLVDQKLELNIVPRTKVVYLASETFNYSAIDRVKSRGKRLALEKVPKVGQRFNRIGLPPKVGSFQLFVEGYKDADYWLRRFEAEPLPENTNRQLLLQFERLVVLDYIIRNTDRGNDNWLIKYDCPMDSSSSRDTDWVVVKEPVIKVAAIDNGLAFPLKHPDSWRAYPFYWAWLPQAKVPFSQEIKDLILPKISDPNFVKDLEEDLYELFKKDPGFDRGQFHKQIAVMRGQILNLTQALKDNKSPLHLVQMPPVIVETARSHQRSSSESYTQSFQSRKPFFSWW
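ADP-Glo luminescence measured ADP generated by PI4K2A enzyme (4 ug/mL before mixing) with 1.2 mM PI substrate (pre-mix) and 300 microM ATP (pre-mix). Tris pH7.5 buffer with MgCl2, Triton X-100; 1 h reaction at ambient temperature.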
KB-V1 cytotox = qHTS assay for MDR1-selective chemotherapeutics: Primary screen using the drug-selected MDR subline cells KB-V1; KB-V1 MDR cells viability, CellTiter-Glo, 72 h; Potency, µM (series often up to 46.1 µM), hits mostly cytotoxic; 400,000 compounds, 3.4% hits; also: potency is read from the fitted curve at half-maximal effect; nearly all actives have a fitted effect of over 60% in size
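qHTS viability screen in drug-selected KB-V1 MDR cells: 72 h compound treatment at 37 degrees C, ATP luminescence end point.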
A549 viability = Nrf2 qHTS screen for inhibitors: counterscreen for cytotoxicity; A549 ARE-Fluc cells, CellTiter-Fluor viability, 18-24 h; Potency, µM (highest dose often 46 µM), inactives show at the highest dose activity change, negative = cytotoxicity, hits mostly inhibitors; 390,000 compounds, 0.16% hits; also: potency is read from the fitted curve at half-maximal effect
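Cytotoxicity counterscreen: CellTiter-Fluor fluorescence was measured in A549 ARE_Fluc cells after 18-24 h of compound exposure in a concentration series. The subsequent BugLite luminescent read reports ARE-luciferase activity.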
Starred values were filed as active, the others as inactive; i = inactive; ? = inconclusive; · = no result shown; [ ] = another dose, or the depositor's remark. Unless noted, calls follow the shape of the dose curve; as a rule, active = well fitted curve in the direction sought with a large enough effect; inconclusive = small, poorly fitted or top-dose-only effect, or another doubt; inactive = no such curve, though single readings can be large; an effect the other way counts as inactive or inconclusive. Unless noted, % is scaled to controls: 0 for no effect and ±100 for the full control effect.

SMILES	Giardia kill	KB-3-1 tox	Nrf2 inh	PI4K2A inh	KB-V1 cytotox	A549 viability
N#Cc1ccccc1Sc1ccccc1C(=O)OCC(N)=O	-3.0	i	-5.0%	3.7	i	0.5%
CC(C)CNC(=O)OCc1cn(Cc2c(F)cccc2F)nn1	·	·	·	9.2	·	·
COc1ccc(OC)c(NC(=O)c2c(NCc3ccc(OC)c(OC)c3)sc3c2CCC(C)C3)c1 (stereo not drawn)	·	i	·	-3.0	i	?
Cc1ccc(/C=N/NC(=O)c2cc(-c3ccncc3)nc3ccccc23)o1	-16.3	5.8µM*	?	-1.7	i	-13.7%
O=C(c1ccccc1Cl)N1CCC(Oc2cccnc2)CC1	·	·	·	-1.7	·	·
Cc1ccc(C(c2nnnn2C2CCCC2)N2CCc3ccccc32)cc1 (stereo not drawn)	11.2	i	11.1%	0.1	20.6µM*	3.7%
COc1ccc(CNC(=O)c2cnn3c(C)c(Cc4c(F)cccc4Cl)c(C)nc23)cc1	·	?	·	0.5	i	?
COC(=O)[C@]12CCCCC=C1N(Cc1cccc3ccccc13)C(=O)[C@H](CC(=O)NCCC(C)C)C2	·	?	·	9.6	18.4µM*	·
Cc1cc(C(=O)CN2CCN(CC(=O)Nc3cccc(F)c3)CC2)c(C)n1C1CC1	2.7	i	5.1%	-2.9	10.3µM*	-4.0%
CCn1c(Cc2cccs2)nnc1SCC(=O)Nc1ccc2c(c1)OCCO2	·	·	·	-6.2	·	·
Cn1nc(C(F)(F)F)c(C#N)c1N1CCN(c2ccccc2F)CC1	41.8	?	?	5.3	i	4.4%
Cc1sc2ncnc(N3CCC(C(=O)NNC(=O)c4ccccc4Cl)CC3)c2c1C	14.8	·	16.4µM*	5.5	·	-5.9%
COC(=O)[C@H](C(C)C)N1Cc2nnn(Cc3ccccc3)c2C=CS1(=O)=O	·	·	·	5.8	·	·
Oc1ccccc1/C=N/Nc1nccnc1Cl	13.7	?	?	-9.1	i	-16.6%
O=C(Nn1c(SCc2ccc(F)cc2)nc2ccsc2c1=O)c1ccccc1	3.4	i	3.5%	-5.6	4.11µM*	-12.4%
Cc1onc(-c2ccccc2)c1C(=O)N/N=C(\N)COc1ccc(Cl)cc1	-0.8	?	?	-1.8	14.6µM*	-18.0%
O=C(Nc1nc(-c2ccccc2)cs1)c1ccccc1NS(=O)(=O)c1ccc(F)cc1	12.1	6.51µM*	6.51µM*	-2.9	16.4µM*	?
CCN(CC)S(=O)(=O)c1ccc2c(c1)C(=NO)c1cc(S(=O)(=O)N(CC)CC)ccc1-2	19.2	6.51µM*	-24.7%	-3.8	11.6µM*	-9.4%
S=C(Nc1cccc(Cl)c1)OCCN1CCCC12CCC(c1ccccc1)CC2 (stereo not drawn)	·	·	·	2.0	·	·
O=C(Cc1ccc(Br)cc1)NC1CCN(Cc2ccccc2)CC1	-4.5	?	?	5.6	18.4µM*	?
NC(=O)C1CCN(CC(=O)Nc2ccccc2Sc2ccccc2)CC1	13.3	i	-7.3%	4.1	20.6µM*	0.3%
O=C(CSc1nnc(-c2ccccc2)n1-c1ccc(Cl)cc1)Nc1ccccc1-c1ccccc1	·	·	·	-3.1	·	·
COC(=O)c1nc(N2CCN(S(=O)(=O)c3ccc(C)cc3)CC2)c2ccccc2n1	?	·	9.2%	·	·	0.9%
